Screening data (PubChem)
TGFb inhibitor: qHTS for Inhibitors of TGF-b; HepG2 CAGA-GFP TGF-b/SMAD3 reporter, GFP fluorescence, 18 h; TGF-beta stimulated, 500 pg/mL final; Potency, µM (top dose mostly 46.1 µM), for the others: top-dose activity, negative = inhibition, usual class: inhibitors; hit rate 1.2% among 410,000; further: potency means the concentration at half of the fitted maximal effect; on the % scale 0 is the no-effect control and ±100 the full control effect; nearly all actives have a fitted effect of over 65% in size
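First, reporter cells (HEPG2 CAGA-GFP) rested 2 h at 37 degrees C. Next, compounds were pinned in and TGF-beta added to 500 pg/mL final. After 18 h, GFP was imaged per cell and summed per well.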
DT40 TDP1 no CPT: qHTS for Inhibitors of human tyrosyl-DNA phosphodiesterase 1 (TDP1): qHTS in cells in absence of CPT | DT40 Tdp1-/- hTDP1 cells, no CPT, ATP luminescence, 48 h | hit rate 15% among 420,000 | AID 686978, 2013 | Potency, µM (titrated, usually from 46.2 µM), without a hit: top-dose activity change, negative = growth inhibition, actives largely listed as inhibitors; further: potency means the concentration at half of the fitted maximal effect; on the % scale 0 is the no-effect control and ±100 the full control effect; nearly all actives have a fitted effect of over 55% in size
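Luminescent ATP content (CellTiter-Glo) served as the growth readout. Knockout chicken DT40 cells expressing human TDP1 were exposed to compounds without camptothecin for a minimum 48 hr at 37 °C.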
DT40 TDP1 CPT: qHTS for Inhibitors of human tyrosyl-DNA phosphodiesterase 1 (TDP1): qHTS in cells in presence of CPT. chicken DT40 Tdp1-/-;hTDP1 cells + 20 nM CPT, ATP luminescence, 48 h. AID 686979, 2013. hit rate 12% among 420,000. Potency, µM (top dose mostly 46.2 µM), without a hit: top-dose activity change, negative = growth inhibition, actives largely listed as inhibitors; further: potency means the concentration at half of the fitted maximal effect; on the % scale 0 is the no-effect control and ±100 the full control effect; nearly all actives have a fitted effect of over 55% in size
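Chicken DT40 Tdp1-/- cells stably complemented with human TDP1 were seeded at 400 cells/well in medium containing 20 nM camptothecin, exposed to pin-transferred compounds, and grown at 37 °C for at least 48 hr. Viability was read as ATP luminescence.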
HepG2 tox: qHTS for Inhibitors of TGF-b: Cytotox Counterscreen | HepG2 CAGA-GFP viability, ATP luminescence, 18 h | Potency, µM (top dose mostly 46.1 µM), for inactives: at the top dose activity change, negative = cytotoxicity, most hits filed as cytotoxic | hit rate 0.76% among 410,000 | AID 588856, 2011; further: potency means the concentration at half of the fitted maximal effect
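CellTiter-Glo luminescence gave cytotoxicity after 18 hours at 37 degrees C. The cells were HepG2 CAGA-GFP in 1% FBS DMEM, stimulated with 500 pg/mL TGF-beta after compound addition. %Activity was normalised to no-cell wells (complete cell-killing) and DMSO (no toxicity), and curves were fitted and classified.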
TDP1 block: qHTS Assay for Inhibitors of Tyrosyl-DNA Phosphodiesterase (TDP1); hit rate 0.28% among 350,000; AID 485290, 2010; Potency, µM (doses to about 130 µM), for inactives: top-dose activity change, negative = inhibition, usual class: inhibitors; recombinant TDP1, AlphaScreen DNA substrate cleavage; further: potency means the concentration at half of the fitted maximal effect; on the % scale 0 is the no-effect control and ±100 the full control effect; nearly all actives have a fitted effect of over 40% in size
Target sequence (Q9NUW8 whole entry, looked up): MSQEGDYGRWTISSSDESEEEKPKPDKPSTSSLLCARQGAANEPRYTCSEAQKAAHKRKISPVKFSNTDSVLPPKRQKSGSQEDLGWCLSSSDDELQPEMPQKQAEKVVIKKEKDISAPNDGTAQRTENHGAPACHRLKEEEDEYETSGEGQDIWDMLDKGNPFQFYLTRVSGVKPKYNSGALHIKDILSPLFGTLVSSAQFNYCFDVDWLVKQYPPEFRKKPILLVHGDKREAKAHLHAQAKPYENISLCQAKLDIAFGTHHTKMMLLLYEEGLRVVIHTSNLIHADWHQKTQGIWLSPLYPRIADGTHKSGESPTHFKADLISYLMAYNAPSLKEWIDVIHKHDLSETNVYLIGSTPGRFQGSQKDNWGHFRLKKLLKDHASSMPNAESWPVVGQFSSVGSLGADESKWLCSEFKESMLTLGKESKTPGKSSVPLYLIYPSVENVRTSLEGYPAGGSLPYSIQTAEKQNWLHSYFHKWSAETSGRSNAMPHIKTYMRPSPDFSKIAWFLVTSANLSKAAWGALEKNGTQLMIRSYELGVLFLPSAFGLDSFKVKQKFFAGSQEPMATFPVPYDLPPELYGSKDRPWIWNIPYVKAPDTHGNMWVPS
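Here, a 5' biotin and 3' phosphotyrosine-FITC DNA oligonucleotide reports Tdp1 activity: intact substrate bridges AlphaScreen beads, while cleavage leaves a 3' phosphate and drops signal. All incubations at room temperature.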
IL-1B inflam inh: qHTS for Inhibitors of Inflammasome Signaling: IL-1-beta AlphaLISA Primary Screen; THP-1 LPS/ATP IL-1B secretion, AlphaLISA, 16 h; stronger effect = lower value; activity change, % at 57.5 µM; hit rate 4.7% among 360,000; AID 743279, 2014; in the data active means activity change below about -50%; inconclusive means mostly about -30% to -49%; further: on the % scale 0 is the no-effect control and ±100 the full control effect
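THP-1 cells pretreated 1 hr with compounds (up to 57.5 uM final), then stimulated with LPS (250 ng/mL final) plus ATP (1.25 mM final); secreted IL-1B measured by AlphaLISA after 16 hr, decreased signal indicating inhibition.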
* hit, by the source's call; ? = inconclusive; . = no result given; [ ] = remark or other dose. Rows were chosen to be rich in hits. Some 18% of all compounds tested hit in one or more screens of this group. Unless noted, the call rests on the fitted dose curve; in most records, active means well fitted curve in the direction sought with a large enough effect; inconclusive means small, poorly fitted or top-dose-only effect, or another doubt; inactive means no such curve, though single readings can be large; an effect the other way counts as inactive or inconclusive.

SMILES | TGFb inhibitor | DT40 TDP1 no CPT | DT40 TDP1 CPT | HepG2 tox | TDP1 block | IL-1B inflam inh
CC(Oc1ccc(C#N)cc1)C(=O)N1CC=C(c2ccccc2)CC1 (stereo unspecified) | ? | ? | ? | -6% | 0% | -61*
CCCN(CC1CC1)C(=O)COC(=O)c1oc2c(F)cccc2c1C | 0% | ? | -12% | 0% | -4% | -15
O=C1c2c(-c3ccc(Br)cc3)noc2CCN1Cc1cn(-c2ccccc2)nn1 | . | ? | 21µM* | . | . | 0
CC(C)CN(C(=O)CN1C(=O)NC(c2ccccc2)(c2ccccc2)C1=O)C1CCS(=O)(=O)C1 (stereo unspecified) | -9% | -1% | 1% | 3% | 0% | -1
Cc1cccc(C)c1-n1nnnc1C1c2ccccc2C(=O)N1CCC(C)C (stereo unspecified) | . | ? | ? | . | . | 0
COC(=O)c1sccc1S(=O)(=O)N(CC(=O)Nc1ccccc1)c1ccccc1 | ? | ? | -15% | -17% | 7% | .
CC(=O)NC1C(=O)N(CCN2CCOCC2)c2ccc(Br)cc21 (stereo unspecified) | 3% | -15% | -18% | -21% | . | 6
CCOc1cc(-c2nc(-c3ccc(-c4ccc(OC)cc4)nc3OC)no2)cc(OCC)c1OCC | -3% | 10µM* | 18µM* | -25% | 2% | .
COC(=O)C1CCN(c2cc(=O)n(-c3ccc(OC)cc3)c(=O)[nH]2)CC1 | -7% | 3% | 3% | 0% | 0% | -11
COc1ccc(CCNC(=O)c2coc(=O)c(Br)c2)cc1 | 18µM* | 1.3µM* | 0.65µM* | 13µM* | . | 0
O=C1C=C(c2cccc(O)c2)CCC1 | -17% | -1% | 2% | -5% | . | -3
CNC(=O)[C@H]1O[C@H](n2cnc3c(NCc4cccc(I)c4)nc(Cl)nc32)[C@@H](O)[C@@H]1O | . | ? | ? | . | -6%[56.1 µM] | .
CCC(=O)Nc1ccc2nc(SCCOc3ccc(C)cc3)sc2c1 | ? | ? | ? | -12% | 5% | .
Clc1cccc(CN2CCc3c([nH]c4ccccc34)C2)c1 | -15% | ? | ? | -19% | . | -98*
Cc1ccc(C(=O)N2CCN(c3ccc(NC(=O)c4ccc5c(c4)OCCO5)cc3)CC2)cc1 | 0% | ? | 16µM* | 2% | 5% | .
O=C(Oc1oc(-c2ccco2)nc1C=Nc1ccccc1)c1ccco1 | 11% | 4.6µM* | 3.7µM* | 7% | -3% | ?
Cn1c(=O)[nH]c(=O)c2c1nc(N/N=C/c1cccnc1)n2Cc1ccc(Cl)cc1 | 18% | 6% | 3% | 12% | 4% | 38
Oc1ccc(COc2ccccc2Cl)c2cccnc12 | . | . | . | . | 3% | .
Cc1nc2cccnc2n1-c1cccc(C(=O)NCc2cccc(Cl)c2)c1 | -24% | 18µM* | 21µM* | -18% | 6% | .
